# According to PubChem BioAssay (EPA / NIEHS):
# Some structures have more than one record in an assay (separate samples or runs), and their calls can disagree. Active and inactive are the calls of the source. Rule for the calls: active = hit-call score of the fitted dose curve at least 0.9, where 1 is the maximum; inactive = score below 0.9.
# Read-out: Interleukin-1 alpha (IL1a), IL1A (gene 3552)
# Test: BSK_LPS_IL1a: BioMAP Diversity Plus: LPS Assay for Interleukin-1 alpha (IL1a) Biomarker Activity (AID 2283080)
# Settings: primary human HUVEC with PBMC; actives raise or lower the signal
# Method: BSK_LPS is a cell-based, multiplexed-readout assay that uses umbilical vein endothelium and peripheral blood mononuclear cells, a human vascular primary cell co-culture, with measurements taken at 24 hours after chemical dosing in a 96-well plate.BSK_LPS_IL1a is an assay component measured in the BSK_LPS assay. It measures IL-a antibody related to regulation of gene expression using ELISA technology.Data from the assay component BSK_LPS_IL1a was analyzed into 1 assay endpoint. This assay endpoint, BSK_LPS_IL1a, was analyzed with bidirectional fitting relative to DMSO as the negative control and baseline of activity. Using a type of binding reporter, gain or loss-of-signal activity can be used to understand changes in the signaling as they relate to the gene IL1A. Furthermore, this assay endpoint can be referred to as a primary readout, because this assay has produced multiple assay endpoints where this one serves a signaling function. To generalize the intended target to other relatable targets, this assay endpoint is annotated to the cytokine intended target family, where the subfamily is interleukins.
# The levels of cell surface (or secreted, indicated by the prefix "s") biomarker endpoints were measured by ELISA. Overt cytotoxicity to cells in confluent adherent cultures (all systems other than the BT system) was assessed by measuring total protein levels using sulforhodamine B (SRB) staining in parallel cultures at the time of biomarker measurements, indicated as SRB endpoints. For proliferation assays for adherent cell types, individual cell types are cultured at sub-confluence and relative cell numbers quantified by SRB staining at time points optimized for each system (48 h: 3C and CASM3C systems; 72 h: BT and HDF3CGF systems; 96 h: SAg system). SRB was performed by staining cells with 0.1% SRB after fixation with 10% TCA and reading wells at 560 nm.Viability and proliferation of PBMC (T cells) was quantified by Alamar Blue reduction for the SAg and BT systems. For PBMC viability (referred to as PBMC Cytotoxicity within the assay endpoint names), cells were plated (75,000/well in a 96-well plate) and then chemical samples added for 1 h before addition of activators, SEB and TSST-1 (20 ng/mL final concentration each). Cells were incubated for 90 h. Then, Alamar Blue (20 uL/well) (Invitrogen, Cat DAL1100) was added for 6 h, and the plates were read with a fluorescence microplate reader at 546/580 nm (excitation/emission). For PBMC proliferation, cells were plated and activated as above but incubated for only 16 h prior to addition of Alamar Blue. Plates were read after 6 h.
Compound,outcome,AC50
FC(F)(Br)C(F)(F)C(F)(F)C(F)(F)C(F)(F)C(F)(F)Br,inactive,
CCCCCCCOC(=O)c1ccccc1C(=O)OCCCCCCC,inactive,
FC1CC(F)(F)C(F)(F)C1(F)F (stereo not given),inactive,
N=C(N)C(F)(F)C(F)(F)C(F)(F)C(F)(F)C(F)(F)C(F)(F)C(F)(F)F,inactive,38.2 µM (active)
C=C(C)C(=O)OCC(F)(F)C(F)(F)C(F)(F)C(F)(F)C(F)(F)C(F)(F)C(F)(F)F,inactive,
O=C(O)C(F)(OC(F)(F)C(F)(OC(F)(F)C(F)(F)C(F)(F)F)C(F)(F)F)C(F)(F)F (stereo not given),inactive,
Nc1ccc([N+](=O)[O-])cc1O,inactive,
OCCCC(F)(F)C(F)(F)C(F)(F)C(F)(F)C(F)(F)C(F)(F)C(F)(F)F,inactive,46 µM (active)
FC(F)(I)C(F)(F)C(F)(F)C(F)(F)I,inactive,
FC(F)(F)C(F)(F)C(F)(F)C(F)(F)C(F)(F)C(F)(F)CC1CO1 (stereo not given),inactive,
C=CC(F)(F)C(F)(F)C(F)(F)C(F)(F)C(F)(F)C(F)(F)C(F)(F)C(F)(F)F,inactive,
Cc1ccc(S(=O)(=O)OCC(F)(F)C(F)(F)C(F)(F)C(F)(F)C(F)(F)C(F)F)cc1,inactive,
C=CC(=O)OCC(F)(F)C(F)(F)C(F)(F)C(F)(F)C(F)(F)C(F)(F)C(F)(F)F,inactive,
FC(F)(F)C(F)(F)C(F)(F)N(C(F)(F)C(F)(F)C(F)(F)F)C(F)(F)C(F)(F)C(F)(F)F,inactive,
NC(=O)C(F)(F)C(F)(F)C(F)(F)C(F)(F)F,inactive,
CC(=O)Nc1ccc(N=Nc2cc(C)ccc2O)cc1,inactive,
C=CC/C=C/C/C=C/C/C=C/C,inactive,
CCCCCCCCC(F)(F)C(F)(F)C(F)(F)C(F)(F)C(F)(F)C(F)(F)F,inactive,
FC(F)(F)C(F)(F)CNCC(F)(F)C(F)(F)F,inactive,

Compound,outcome,AC50
FC(F)(F)C(F)(F)C(F)(F)C(F)(F)C(F)(F)C(F)(F)C(F)(F)C(F)(F)F,inactive,
C#C[C@]1(O)CC[C@H]2[C@@H]3CCc4cc(OC)ccc4[C@H]3CC[C@@]21C,,31.1 µM (active)
CCCCC(CC)COP(=O)(O)OCC(CC)CCCC (stereo not given),inactive,
OCC(F)(F)C(F)(F)C(F)(F)F,inactive,
CO[Si](OC)(c1ccccc1)c1ccccc1,inactive,
COC(=O)CCC(F)(F)C(F)(F)C(F)(F)C(F)(F)F,inactive,
O=C(CC(=O)C(F)(F)C(F)(F)F)C(F)(F)F,inactive,
CCc1c(Br)c(Br)c(Br)c(Br)c1Br,inactive,
O=C(O)C=C(C(F)(F)F)C(F)(F)F,inactive,
CC(CCl)OP(=O)(OC(C)CCl)OC(C)CCl (stereo not given),inactive,
C=C(C)C(=O)OCCC(F)(F)C(F)(F)C(F)(F)C(F)(F)C(F)(C(F)(F)F)C(F)(F)F,inactive,
O=P(O)(O)OCCC(F)(F)C(F)(F)C(F)(F)C(F)(F)C(F)(F)C(F)(F)F,inactive,
FC(F)(F)C(F)(F)C(F)(F)CI,inactive,
CCCCCCC(C)OC(=O)CCCCC(=O)OC(C)CCCCCC (stereo not given),inactive,
O=C(O)C(F)(F)C(F)(F)C(F)(F)C(F)(F)C(F)(F)C(F)(F)C(F)(F)C(F)(F)Cl,inactive,
C=CC(F)(F)C(F)(F)C(F)(F)C(F)(F)C(F)(F)C(F)(F)C(F)(F)C(F)(F)C=C,inactive,
O=C(O)C(F)(F)C(F)(F)C(F)(F)C(F)(F)C(F)(F)C(F)(F)C(F)(F)C(F)(F)C(F)(F)C(F)F,inactive,54.9 µM (active)
O[Si](c1ccccc1)(c1ccccc1)c1ccccc1,inactive,
